# In the library only some 12% were active in any assay of this set; here they are far more common.
# BAZ2B block: inhibitors of human BAZ2B bromodomain; Q9UIF8; AlphaScreen BAZ2B-H3K14Ac peptide displacement; Potency, µM (top dose mostly 114 µM), most hits filed as inhibitors; 360,000 tested, 4.4% active; note: nearly all actives have a fitted effect of over 60% in size
#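 Inhibition is scored as reduced AlphaScreen emission. The BAZ2B/b-H3(5-23)K14Ac complex (50 nM each) in PBS pH 7.4, 0.01% Tween-20 meets compound (up to 110 uM) for 30 min at RT before bead addition.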
# Sfp PPTase inh: blocks B. subtilis Sfp PPTase activity; Q9F4F7; Biochemical Sfp PPTase activity, qHTS; Potency, µM, usual class: inhibitors; 310,000 tested, 3.5% active;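 note: the enzyme is Sfp with the accession as filed and its product quenches rhodamine fluorescence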
#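 Reaction rates are the 30-min fluorescence difference (ex 525, em 598 nm) in wells containing 15 nM Sfp, 5 uM rhodamine-CoA and 12.5 uM BHQ-2-YbbR at pH 7.6 with 10 mM MgCl2.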
# HP1b binding inh: HP1-beta chromodomain-methylated histone interaction inhibition. P83916. AlphaScreen HP1-beta / biotin-H3K9me3 peptide binding. Potency, µM (top dose mostly 114 µM), hits mostly inhibitors. 390,000 tested, 0.56% active. AID 540317; note: nearly all actives have a fitted effect of over 70% in size
#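 AlphaScreen: HP1-beta (50 nM) preformed 30 min with biotin-H3(1-18)K9me3 peptide (50 nM) in PBS pH 7.4, 0.01% Tween-20. Compound added for 30 min at RT, then streptavidin donor/nickel chelate acceptor beads (10 ug/mL) for 30 min.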
# G9a inh: blocks human histone lysine methyltransferase G9a; Q96KQ7; G9a H3K9 monomethylation, AlphaScreen, 2 h; Potency, µM (series often up to 102 µM), usual class: inhibitors; 350,000 tested, 8.8% active; AID 504332; note: nearly all actives have a fitted effect of over 75% in size
#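 Methyltransferase reactions run at room temperature for 2 h (20 nM enzyme, 500 nM biotin-H3K9 peptide, 20 uM SAM) after a 15 min compound preincubation; product detected by AlphaScreen beads and anti-H3K9me1 antibody.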
# L3MBTL1 inh: blocks human L3MBTL1; Q9Y468; Potency, µM (top dose mostly 57.1 µM), actives largely listed as inhibitors; 230,000 tested, 0.66% active; AlphaScreen L3MBTL1–H3K9me1 peptide binding; note: nearly all actives have a fitted effect of over 60% in size
#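 L3MBTL1 50 nM + b-AHA-H3(1-15)K9me1 75 nM, 30 min RT; compound added, 30 min RT; streptavidin donor/Ni-chelate acceptor beads 10 ug/mL each final, 30 min RT dark; AlphaScreen read.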
# JMJD2A Tudor: JMJD2A Tudor domain (human) inhibition | 390,000 tested, 4.4% active | AID 504339 | AlphaScreen JMJD2A-Tudor / H3K4me3 peptide binding | Potency, µM (series often up to 114 µM), actives largely listed as inhibitors; note: nearly all actives have a fitted effect of over 50% in size
# Target sequence (O75164 whole entry, looked up, the tested form may be a part): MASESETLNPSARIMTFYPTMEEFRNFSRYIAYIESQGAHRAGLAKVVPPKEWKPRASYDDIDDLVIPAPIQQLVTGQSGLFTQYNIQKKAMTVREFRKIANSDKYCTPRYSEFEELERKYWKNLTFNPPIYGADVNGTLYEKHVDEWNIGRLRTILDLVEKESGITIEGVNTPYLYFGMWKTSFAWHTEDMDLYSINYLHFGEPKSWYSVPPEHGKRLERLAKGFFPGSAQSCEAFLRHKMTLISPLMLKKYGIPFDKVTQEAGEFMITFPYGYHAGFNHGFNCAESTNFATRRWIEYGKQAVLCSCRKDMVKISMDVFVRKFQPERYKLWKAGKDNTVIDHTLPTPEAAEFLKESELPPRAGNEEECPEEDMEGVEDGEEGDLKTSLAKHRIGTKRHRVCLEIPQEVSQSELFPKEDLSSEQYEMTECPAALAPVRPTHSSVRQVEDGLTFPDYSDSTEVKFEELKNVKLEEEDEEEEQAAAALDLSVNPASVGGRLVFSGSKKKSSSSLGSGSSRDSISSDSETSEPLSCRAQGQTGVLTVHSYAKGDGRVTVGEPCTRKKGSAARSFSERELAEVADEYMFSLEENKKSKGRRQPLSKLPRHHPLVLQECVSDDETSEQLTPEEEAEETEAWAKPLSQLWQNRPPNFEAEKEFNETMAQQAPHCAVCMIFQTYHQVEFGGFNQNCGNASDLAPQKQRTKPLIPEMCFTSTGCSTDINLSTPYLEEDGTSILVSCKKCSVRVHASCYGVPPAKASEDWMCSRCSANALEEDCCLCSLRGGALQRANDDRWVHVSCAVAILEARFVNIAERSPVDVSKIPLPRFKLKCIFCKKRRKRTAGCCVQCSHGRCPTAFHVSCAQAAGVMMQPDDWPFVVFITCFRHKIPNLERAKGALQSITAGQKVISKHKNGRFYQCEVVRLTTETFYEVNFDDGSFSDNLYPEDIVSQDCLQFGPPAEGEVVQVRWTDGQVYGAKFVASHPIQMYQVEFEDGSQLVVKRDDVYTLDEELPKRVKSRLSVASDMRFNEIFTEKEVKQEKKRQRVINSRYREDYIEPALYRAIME
# Hits are given with their value; n = inactive; u = inconclusive; x = no result given; [ ] = dose if it differs, or a comment. Calls come from the whole dose curve; as a rule, active = well fitted curve in the direction sought with a large enough effect; inconclusive = small, poorly fitted or top-dose-only effect, or another doubt; inactive = no such curve, though single readings can be large; an effect the other way counts as inactive or inconclusive.
SMILES,BAZ2B block,Sfp PPTase inh,HP1b binding inh,G9a inh,L3MBTL1 inh,JMJD2A Tudor
COc1cccc(CNC(=O)CSc2nnc3c(n2)[nH]c2ccc(C)cc23)c1,n,n,n,n,x,u
CN(NC(=O)/C=C/C(=O)O)c1ncc(C(F)(F)F)cc1Cl,u,56.2µM,n,6.31µM,n,n
NC(=S)NNC(=O)[C@@H]1CCCC[C@@H]1C(=O)O,n,u,n,44.7µM,n,u
CN(C)c1oc(-c2ccc(OCc3ccccc3)cc2)nc1C#N,u,n,u,11µM,u,u
CN(Cc1cnccn1)C(=O)CC1C(=O)NCCN1Cc1c(F)cccc1Cl (stereo not given),n,n,n,u,n,n
O=C(O)CC12CSc3[nH]c(=O)sc3C1c1ccccc1OC2=O (stereo not given),n,14µM,x,50µM,x,x
CCc1ccc(NC(=O)C2CCCN2S(=O)(=O)c2ccc3c(c2)CCCC(=O)N3)cc1 (stereo not given),n,x,n,n,x,n
Cc1cc(C)cc(Nc2cc(C)nc3nc(-c4ccco4)nn23)c1,n,x,n,u,x,n
Cc1ccccc1OCC(=O)N1CCN(C(=O)COc2ccccc2C)CC1,n,n,n,u,x,n
CC(C)=CCc1c(-c2ccc(O)cc2O)oc2c3c(cc(O)c2c1=O)OC(C)(C)C=C3,x,x,n,x,x,u
Cc1[nH]c2ccccc2c1C(=O)C(=O)NC1CC(=O)N(c2cccc(F)c2)C1 (stereo not given),n,x,n,n,x,n
COc1cc(OC)c(OC)cc1CN1CCN(S(=O)(=O)c2ccc(NC(C)=O)cc2)CC1,50µM,u,u,x,n,1µM
C=CCN1C(=O)C(CC(=O)Nc2ccc(OCCC)cc2)N(CCCN2CCN(Cc3ccccc3)CC2)C1=S (stereo not given),10µM,n,n,u,x,u
CSc1ccccc1NC(=O)COC(=O)c1c[nH]c(=O)[nH]c1=O,n,n,n,x,n,n[11.4 µM]
Cc1ccc(NC(=O)CSc2ccc(C(N)=O)cc2[N+](=O)[O-])cc1C,n,n,n,n,n[11.4 µM],14µM
O=C(CN1C(=O)CCC1=O)Nc1nc(-c2ccccn2)cs1,5.6µM,50µM,n,n,x,25µM
CCN(CC)c1ccc(NC(=O)c2c(C)nn(-c3ccc(F)cc3)c2-n2cccc2)c(C)c1,35µM,x,n,3.2µM,x,32µM
COCCCNCCCCOc1ccc(OCc2ccccc2)cc1,44.7µM,n,u,x,n,20µM
Cc1ccc(OCC(=O)N2CCN(S(=O)(=O)c3ccc(Cl)cc3)CC2)c([N+](=O)[O-])n1,n,n,n,39.8µM,n,n
COc1ccc(CC(=O)n2[nH]c(=O)c3ccccc3c2=O)cc1OC,n,n,n,x,n,n
O=S(=O)(Oc1ccccc1-c1ccccc1)c1ccccc1,x,x,n,x,x,n
COCC1=C2c3ccccc3[C@@H]3CNC(=O)C3(C(=O)OC)C[C@@H]2n2c(=O)n(-c3ccccc3)c(=O)n2C1 (stereo not given in full),x,n,x,x,x,x
O=C(NC(=S)N1CCN(Cc2ccc3c(c2)OCO3)CC1)c1cccc(Br)c1,25µM,n,n,n,u,u
CSc1ccccc1C(=O)NCCCn1ccnc1,u,n,n,n,n,n
CCOC(=O)c1[nH]cnc1C(=O)NC(C)C,n,n,n,u,n,35µM
SMILES,BAZ2B block,Sfp PPTase inh,HP1b binding inh,G9a inh,L3MBTL1 inh,JMJD2A Tudor
CC1CN(c2ccc([N+](=O)[O-])c(NCCOc3ccccc3)c2)CC(C)N1 (stereo not given),u,n,n,u,n,u
COc1ccc(C(=O)Nc2ccc(NC(=O)c3cc(OC)c(OC)c(OC)c3)cn2)cc1,u,n,n,40µM,x,n
O=C(CSCc1cccc(Cl)c1)N1CCN(Cc2ccc3c(c2)OCO3)CC1,n,n,n,n,x,n
Cc1cc(O)c2c(C)c(CC(=O)N3CCCCC3)c(=O)oc2c1,n,x,n,u,x,n
COc1cc(CN2CCCC(C(=O)c3ccc4c5c(cccc35)CC4)C2)cc(OC)c1O (stereo not given),39.8µM,n,n,31.6µM,n,u
COc1ccc(C(=O)C=Cc2cccs2)c(O)c1,x,x,u,x,x,44.7µM
C[C@H](NC(=O)Cc1cc(F)cc(F)c1)C(=O)N[C@@H](C(=O)OC(C)(C)C)c1ccccc1,x,n,x,x,x,x
CC1(C)CN(c2ccccc2)N(C(=O)c2ccc(F)cc2)C1=O,n,n,n,n,n,n
CC(C)Cc1nnc(NC(=O)CSc2ccccn2)s1,n,44.7µM,n,44.7µM,x,n
COc1ccc(NC2CCCN(C(=O)CCOc3ccccc3)C2)cc1 (stereo not given),25.1µM,n,n,x,x,u
COc1ccc(NS(=O)(=O)c2cc(NC(=O)C3CCCO3)ccc2N2CCCCC2)cc1 (stereo not given),n,n,n,39.8µM,x,n[11.4 µM]
CC(C)(CCCCCCCCCCC(C)(C)CC(=O)O)CC(=O)O,x,n,x,x,x,x
COc1ccc(Nc2ncnc3onc(C)c23)c(OC)c1,n,x,n,n,x,n
CC1=C(C(=O)O)N2C(=O)C(NC(=O)C(N)c3ccc(O)cc3)C2SC1 (stereo not given),x,n,x,n[2.33 µM],x,x
CC(=O)N1CCN(c2ccccc2NC(=O)COc2ccccc2C)CC1,n,n,n,n,n,n
CCN1/C(=C/C(C)=C/c2sc3ccccc3[n+]2CC)Sc2ccccc21,22.4µM,31.6µM,u,17.8µM,x,17.8µM
Cc1c(C)n(Cc2ccccc2)c2ccc(C(=O)N3CCN(c4ccccc4F)CC3)cc12,u,x,n,u,x,u
COc1ccc(NC(=S)N2CCN(C/C=C/c3ccccc3)CC2)cc1OC,u,n,n,x,n,n
Cc1c(NC(=O)Nc2ccc(C#N)cc2)c(=O)n(-c2ccccc2)n1C,n,n,n,n,x,n
Oc1cccc(Nc2cc(-c3ccccc3)ncn2)c1,50µM,x,n,u,x,n
CCC(=O)N1CCCc2cc(S(=O)(=O)N3CCC(C(=O)NCc4ccc(F)cc4)CC3)ccc21,n,x,n,n,x,56µM
COc1ccc(S(=O)(=O)n2cnc3ccccc32)cc1OC,n,n,n,70.8µM,n,n
O=C(Cn1cnc2scc(-c3cccc([N+](=O)[O-])c3)c2c1=O)NCc1ccco1,44.7µM,u,u,n,x,22.4µM
COc1ccccc1C(=O)N1CCC(N2CCN(c3ccccc3OC)CC2)CC1,50µM,89µM,u,7.9µM,n,18µM
CC(C)(C)c1ccc(C(=O)CC(Sc2ccc(Cl)cc2)C(=O)O)cc1 (stereo not given),n,20µM,n,45µM,n,n
O=C1/C(=C/c2cccs2)NC(=S)N1C1CC1,n,n,n,40µM,n,40µM
Cc1ccnn1C(C)C(=O)O (stereo not given),n,n,n,50.1µM,n,n

# Assay outcomes (PubChem)
